Test results: PubChem BioAssay (NCI)
The panel holds about 79,000 compounds, 15% with a hit somewhere; the sample as a whole holds those more often. A number with no mark means an inactive call. Active and inactive are the calls of the source. No stated cut-off is given here; in the data, active means growth inhibition above about 70%; inactive means the rest.

What was measured:
[1] = NCI Yeast Anticancer Drug Screen. Data for the rad50 strain (AID 155);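 further: 0% = growth of vehicle-only cultures of the same strain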; conditions: S. cerevisiae rad50 strain growth inhibition, hits give high values
Outline: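 Inhibition values express reduced yeast growth in compound-treated cultures relative to vehicle-treated controls.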

[2] = NCI Yeast Anticancer Drug Screen. Data for the mec2-1 strain (AID 157); conditions: S. cerevisiae mec2-1 strain, hits give high values
Outline: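 Using mec2-1 yeast: add compound, measure growth, express inhibition versus vehicle-treated cultures.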

[3] = NCI Yeast Anticancer Drug Screen. Data for the sgs1 mgt1 strain (AID 161);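 further: 0% = growth of cultures given vehicle only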; conditions: S. cerevisiae sgs1 mgt1 strain, hits give high values
Outline: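 Yeast cells carrying a defined DNA-repair defect were exposed to test compounds. Growth inhibition was measured relative to vehicle-treated controls.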

[4] = NCI Yeast Anticancer Drug Screen. Data for the cln2 rad14 strain (AID 165);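 further: 0% = growth equal to vehicle treated cultures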; conditions: S. cerevisiae cln2 rad14 strain, hits give high values
Outline: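 Yeast strain cln2 rad14, bearing defects in cell cycle control and DNA repair, serves as the test system; values reflect growth inhibition compared with vehicle.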

[5] = NCI Yeast Anticancer Drug Screen. Data for the bub3 strain (AID 167); conditions: S. cerevisiae bub3 mutant strain, hits give high values
Outline: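 Steps: expose the mutant yeast strain to compound; grow alongside vehicle-treated cultures; measure growth; express inhibition against the vehicle cultures.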

[6] = NCI Yeast Anticancer Drug Screen. Data for the mlh1 rad18 strain (AID 175); conditions: S. cerevisiae mlh1 rad18 strain growth inhibition, hits give high values
Outline: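 Steps: expose repair-defective yeast to compound; measure growth; express inhibition against vehicle-treated controls.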

[7] = at 5.0 µM (retest, dose inferred, filed as 0.5)
[8] = at 50.0 µM (retest, dose inferred, filed as 5.0)

SMILES | growth inhibition [1, 7] [%] | growth inhibition [1, 8] | growth inhibition ([1]; at 50.0 µM) | growth inhibition [2, 7] [%] | growth inhibition [2, 8] | growth inhibition ([2]; at 50.0 µM) | growth inhibition [3, 7] | growth inhibition [3, 8] | growth inhibition ([3]; at 50.0 µM) | growth inhibition [4, 7] [%] | growth inhibition [4, 8] | growth inhibition ([4]; at 50.0 µM) | growth inhibition [5, 7] | growth inhibition [5, 8] | growth inhibition ([5]; at 50.0 µM) | growth inhibition [6, 7] | growth inhibition [6, 8] | growth inhibition ([6]; at 50.0 µM)
CCCCCCCCCCCCCCNCC(OCC)OCC | 69 | 98% (active) | 90.7% (active) | 62 | 99% (active) | 93.4% (active) | 83% (active) | 99% (active) | 93.2% (active) | 61 | 98% (active) | 90.5% (active) | 75% (active) | 99% (active) | 91.5% (active) | 85% (active) | 98% (active) | 91% (active)
CCc1nc(N)nc(N)c1-c1ccc(NCCc2ccccc2)c([N+](=O)[O-])c1 | 13 | 16% | 25.9% | 9 | 8% | -2.75% | 17% | 19% | 5.15% | 7 | 6% | 9.75% | 13% | 15% | 14.4% | 7% | 19% | 24.9%
Cc1nc(N)nn1C | -1 | 10% | 2.9% | 0 | -2% | 6.1% | -3% | -1% | -3.55% | -4 | 0% | 6.7% | 0% | -2% | 44.2% | 1% | 2% | -0.4%
N#CCc1ccccc1-c1cccc2ccccc12 | 0 | 36% | 35.6% | 0 | 44% | 29.4% | -2% | 17% | 54.8% | 3 | 24% | 41.2% | 3% | 34% | 40% | 1% | 41% | 71.5% (active)
CCOC(=O)C1=NNC(C(=O)c2ccccc2)C1c1ccccc1 (configuration not stated) | 3 | 49% | 33.2% | 10 | 55% | 19.6% | 20% | 83% (active) | 81.2% (active) | 4 | 19% | -20.3% | 8% | 40% | 81.8% (active) | 12% | 82% (active) | 68.8%
CCC1(C)C(C#N)(C#N)C1(C#N)C#N | -18 | 95% (active) | 81.7% (active) | -36 | 95% (active) | 92.6% (active) | -36% | 66% | 97.8% (active) | -42 | 85% (active) | 43.7% | -36% | 95% (active) | 95.4% (active) | -46% | 95% (active) | 98.2% (active)
Clc1ccc(C2=CCCc3ccccc32)cc1 | -3 | 1% | 91.1% (active) | 6 | -4% | 96.2% (active) | -14% | 7% | 95.8% (active) | 5 | -19% | 95.7% (active) | 6% | -2% | 88.5% (active) | -2% | 3% | 96.5% (active)
C=C(C)C1CC2=C(O1)C(=O)c1ccccc1C2=O (configuration not stated) | 8 | 99% (active) | 91.9% (active) | 0 | 95% (active) | 82.5% (active) | 7% | 99% (active) | 73% (active) | -9 | 37% | 59.9% | 59% | 96% (active) | 93.1% (active) | 11% | 98% (active) | 89.8% (active)
CCC(C)OC(=O)Nc1cccc(Cl)c1 (configuration not stated) | 12 | 61% | 83.4% (active) | -7 | 1% | 23.9% | 4% | 14% | 79.5% (active) | 6 | -16% | 14.8% | -19% | -8% | 1.4% | 5% | 29% | 78.8% (active)
CC1(C)CC(O)C(O)C1 (configuration not stated) | -2 | -2% | -4% | 2 | 0% | 7.25% | 0% | -1% | 12.6% | -2 | -13% | 67.5% | 2% | 11% | -1.7% | -1% | -4% | -5.6%
O=C1C(=O)C(CCCO)(CCCO)CCCCCCCCC1(CCCO)CCCO | -9 | -3% | 31.4% | 5 | -11% | -35.1% | 5% | 8% | 0% | 6 | 19% | 63.8% | 13% | -7% | -6.5% | -8% | 0% | -5.95%
O=C(O)c1ccc(NC(c2ccccc2)c2ccc3cccnc3c2O)cc1 (configuration not stated) | -12 | 98% (active) | 98.2% (active) | 2 | 98% (active) | 98% (active) | -8% | 98% (active) | 97.8% (active) | -40 | 95% (active) | 97.5% (active) | -3% | 98% (active) | 97.7% (active) | 9% | 98% (active) | 98.2% (active)
Cc1cc(O)ccc1SC#N | -11 | 53% | 87.2% (active) | -22 | 32% | 80% (active) | -13% | 28% | 79.9% (active) | -3 | 21% | 73.4% (active) | -11% | 57% | 79.3% (active) | 7% | 66% | 83.5% (active)
CC[O-].CC[O-].[O-]c1ccccc1C=Nc1ccccc1.[O-]c1ccccc1C=Nc1ccccc1.[Ti+4] | 23 | 23% | 50.5% | 22 | 22% | 14.8% | 12% | 12% | 19.8% | 13 | 13% | 29.9% | 12% | 12% | 19.9% | 23% | 23% | 19.9%
O=C1/C(=C\c2ccccc2)CCC/C1=C\O | -139 | -89% | 39.9% | -46 | -40% | 46.5% | -50% | -44% | 6.4% | -56 | -56% | 33.9% | -64% | -68% | 20% | -112% | -92% | 58.2%
C=CC(C)(CCC=C(C)C)OC(=O)Nc1ccccc1 (configuration not stated) | 19 | -13% | -7.2% | 2 | -25% | -12.7% | -10% | 13% | 16.1% | -2 | 6% | -7.95% | 0% | -14% | 8.05% | -2% | 24% | -4.25%
C=CC(=O)N1C/C(=C\c2ccc([N+](=O)[O-])cc2)C(=O)/C(=C/c2ccc([N+](=O)[O-])cc2)C1 | 46 | 96% (active) | 28.7% | 33 | 97% (active) | 51.5% | 39% | 97% (active) | 87.3% (active) | 26 | 96% (active) | 88% (active) | 25% | 96% (active) | 83.9% (active) | 58% | 96% (active) | 81.5% (active)
CC[N-]c1nncs1.CC[N-]c1nncs1.CC[N-]c1nncs1.CC[N-]c1nncs1.[Cl][Rh][Cl] | -8 | 95% (active) | 97.7% (active) | 43 | 74% (active) | 97.8% (active) | 11% | 93% (active) | 98.5% (active) | 0 | 77% (active) | 91% (active) | -4% | 77% (active) | 95.6% (active) | 15% | 95% (active) | 97.6% (active)
CCCCCN=Cc1c(O)c(O)c(C(C)C)c2cc(C)c(-c3c(C)cc4c(C(C)C)c(O)c(O)c(C=NCCCCC)c4c3O)c(O)c12 | 2 | 43% | 14.8% | -44 | 17% | 62.9% | 2% | 50% | 71.8% (active) | 1 | 11% | 20.4% | -2% | 40% | 30% | 1% | 25% | 68.5%
